Hits are enriched below; roughly 4.1% of the tested compounds scored in any of these assays.
hgDAF12 agonist: agonists of H. glycines DAF-12 nuclear receptor. AID 687014. hit rate 1.8% among 370,000. activation, % at 6.8 µM. HEK293 GAL4-hgDAF12 UAS-luciferase reporter, agonist luminescence; normalized to butyrate control;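 active means activation above a cutoff set at the mean of all screened compounds plus 3 SD, cut at about 10% in these data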
ssDAF-12 act: S. stercoralis DAF-12 activation, primary screen; hit rate 1% among 370,000; AID 652126; HEK293 ssDAF-12/GRIP1 lit1-tk-luc reporter, luminescence; % of 3 µM dafachronic acid response; activation, % at 6.8 µM;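 active means activation above the mean over all tested compounds plus 3 SD, cut at about 0.9% in these data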
DAX1 inh-1: NR0B1 (DAX1) inhibition. AID 504766. inhibition, % at 6.75 µM. HEK293 Gal4-DAX1 luciferase reporter, luminescence. hit rate 0.99% among 340,000;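 active means inhibition above the mean over all tested compounds plus 3 SD, cut at about 4.2% in these data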;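 further: inhibition shows as a rise in luminescence from relieved DAX1 repression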
Target sequence (P51843 207-470 limits assumed): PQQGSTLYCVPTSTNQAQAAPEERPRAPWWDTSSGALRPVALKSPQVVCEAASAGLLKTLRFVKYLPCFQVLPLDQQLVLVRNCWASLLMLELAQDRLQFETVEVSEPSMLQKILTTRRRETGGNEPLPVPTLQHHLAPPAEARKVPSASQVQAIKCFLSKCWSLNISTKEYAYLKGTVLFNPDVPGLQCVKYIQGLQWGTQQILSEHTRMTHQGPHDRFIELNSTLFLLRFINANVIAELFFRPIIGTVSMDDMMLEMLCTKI
hcDAF-12 act: activates DAF-12 receptor from parasite H. contortus | HEK293 hcDAF-12 lit1-tk-luc reporter, luminescence; 0% DMSO, 100% Δ7-dafachronic acid | activation, % at 6.8 µM | hit rate 1.4% among 370,000 | AID 652067;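 active means activation above the mean of all tested compounds plus 3 SD, cut at about 5.5% in these data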
DAX1 inh-2: DAX1 (NR0B1) inhibition, primary screen; HEK293T StAR-luciferase reporter, SF-1/DAX-1 repression relief; AID 652010; hit rate 1.1% among 370,000; inhibition, % at 6.8 µM;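 active means inhibition above the mean over all tested compounds plus 3 SD, cut at about 3.6% in these data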;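 further: higher inhibition means more luminescence from relief of DAX-1 repression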
DAX1 conf: NR0B1 (human) inhibition, confirmation; shares compounds with DAX1 inh-2; HEK293T StAR-promoter luciferase reporter, SF-1/DAX-1 repression; inhibition, % at 6.8 µM; hit rate 87% among 2,400;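 active means inhibition above the average of every tested compound plus 3 SD, cut at about 3.8% in these data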;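 further: active compounds raise luminescence by relieving repression of the StAR reporter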
Target sequence (P51843 whole entry, looked up): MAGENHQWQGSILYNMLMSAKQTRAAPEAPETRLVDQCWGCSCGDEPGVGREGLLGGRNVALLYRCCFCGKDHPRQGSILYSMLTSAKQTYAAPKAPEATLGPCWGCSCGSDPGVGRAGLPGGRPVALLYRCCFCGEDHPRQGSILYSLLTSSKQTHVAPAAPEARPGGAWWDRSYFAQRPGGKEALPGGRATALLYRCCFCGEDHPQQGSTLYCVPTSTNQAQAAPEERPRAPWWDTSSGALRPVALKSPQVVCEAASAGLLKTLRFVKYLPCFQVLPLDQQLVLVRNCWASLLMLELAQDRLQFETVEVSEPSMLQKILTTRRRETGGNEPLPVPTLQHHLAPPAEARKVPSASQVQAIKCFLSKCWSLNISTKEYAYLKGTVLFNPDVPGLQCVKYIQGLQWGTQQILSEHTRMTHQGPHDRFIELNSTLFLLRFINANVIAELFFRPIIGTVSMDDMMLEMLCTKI
SF1 AF2mut Luc: nonselective inhibitor or artifact in SF-1 mutant DAX1 counter-screen. hit rate 78% among 2,400. AID 652136. inhibition, % at 6.8 µM. HEK293 StAR-luciferase, SF-1 AF2 mutant, luminescence. shares compounds with DAX1 inh-2;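 active means inhibition above the mean of all tested compounds plus 3 SD, cut at about 3% in these data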
Numbers stand for hits.

How did CC(C)(C)c1ccc(S(=O)(=O)N2CCC(C(=O)NCc3cccs3)CC2)cc1 do in these assays?
hgDAF12 agonist: inactive; ssDAF-12 act: inactive; hcDAF-12 act: inactive; DAX1 inh-2: inactive

What do the screens show for `C[C@H]1[C@@H](Cc2cc(Cl)cc(Cl)c2)N(c2ccccc2)c2ccccc2CN1Cc1ccccc1`?
hgDAF12 agonist: inactive; ssDAF-12 act: inactive; hcDAF-12 act: inactive; DAX1 inh-2: 5.0; DAX1 conf: inactive; SF1 AF2mut Luc: inactive

How did COc1cccc(NC(=O)C2CCCN2C(=O)NCc2ccccc2OC)c1 (stereo unspecified) do in these assays?
hgDAF12 agonist: inactive; ssDAF-12 act: inactive; hcDAF-12 act: inactive; DAX1 inh-2: inactive

What do the screens show for `Cc1nn2c(=O)cc(COC(=O)c3c(F)cccc3Cl)nc2s1`?
hgDAF12 agonist: inactive; ssDAF-12 act: inactive; DAX1 inh-1: inactive; hcDAF-12 act: inactive; DAX1 inh-2: 8.6; DAX1 conf: 6.4; SF1 AF2mut Luc: 6.2

What do the screens show for `O=C(Nc1ccc(F)c(Cl)c1)N1CCCCCC1`?
hgDAF12 agonist: inactive; ssDAF-12 act: inactive; DAX1 inh-1: inactive; hcDAF-12 act: inactive; DAX1 inh-2: 4.7; DAX1 conf: 5.2; SF1 AF2mut Luc: 5.8

What do the screens show for `O=C(N[C@H]1/C=C\[C@@H](O)CCCC1)OCc1ccccc1`?
hgDAF12 agonist: 11.0; ssDAF-12 act: inactive; DAX1 inh-1: inactive; hcDAF-12 act: inactive; DAX1 inh-2: 7.6; DAX1 conf: 10.6; SF1 AF2mut Luc: 9.1

How did O=C(O)C1CC=CCC1C(=O)NCc1cn2ccccc2n1 (stereo unspecified) do in these assays?
hgDAF12 agonist: inactive; ssDAF-12 act: 1.1; DAX1 inh-1: inactive; hcDAF-12 act: inactive; DAX1 inh-2: inactive

Results for O=C(NCCc1ccccn1)c1ccc(OC2CCN(CCc3ccccc3)CC2)cc1 ?
hgDAF12 agonist: 12.4; ssDAF-12 act: inactive; DAX1 inh-1: inactive; hcDAF-12 act: inactive; DAX1 inh-2: 5.8; DAX1 conf: 9.1; SF1 AF2mut Luc: 4.1

Results for CC1CCc2sc(C(=O)NC(C)C3CCCO3)cc2C1 (stereo unspecified) ?
hgDAF12 agonist: inactive; ssDAF-12 act: inactive; DAX1 inh-1: inactive; hcDAF-12 act: inactive; DAX1 inh-2: 5.3; DAX1 conf: 4.3; SF1 AF2mut Luc: inactive

What do the screens show for `COc1ccc(C)c2sc(N(CCCN(C)C)C(=O)c3ccc(S(=O)(=O)N4CCc5ccccc5C4)cc3)nc12`?
hgDAF12 agonist: inactive; ssDAF-12 act: inactive; DAX1 inh-1: inactive; hcDAF-12 act: inactive; DAX1 inh-2: 5.2; DAX1 conf: inactive; SF1 AF2mut Luc: inactive

What do the screens show for `CCCCC[C@@H](C)N1C[C@H](COCc2ccccc2)Oc2cc(N3CCC[C@@H]3COC)ccc2S1(=O)=O`?
hgDAF12 agonist: inactive; ssDAF-12 act: inactive; hcDAF-12 act: inactive; DAX1 inh-2: 5.1; DAX1 conf: 5.7; SF1 AF2mut Luc: 4.3

How did COc1ccc2nc(NC(=O)c3c(C)noc3C)sc2c1 do in these assays?
hgDAF12 agonist: inactive; ssDAF-12 act: inactive; DAX1 inh-1: inactive; hcDAF-12 act: inactive; DAX1 inh-2: inactive

Results for CCOC(=O)/C(C#N)=C/c1cn(CCC(=O)O)nc1-c1ccccc1 ?
hgDAF12 agonist: inactive; ssDAF-12 act: inactive; DAX1 inh-1: inactive; hcDAF-12 act: inactive; DAX1 inh-2: inactive

Results for Clc1cccc2sc(N3CCCC3)nc12 ?
hgDAF12 agonist: inactive; ssDAF-12 act: inactive; DAX1 inh-1: inactive; hcDAF-12 act: inactive; DAX1 inh-2: inactive

How did COc1ccc(OCC(=O)Nc2nc3c(s2)CCCC3)cc1 do in these assays?
hgDAF12 agonist: inactive; ssDAF-12 act: inactive; DAX1 inh-1: inactive; hcDAF-12 act: inactive; DAX1 inh-2: inactive

What do the screens show for `CN(CCOC(=O)c1cc2ccccc2o1)C1CN(Cc2cn(Cc3ccccc3C(F)(F)F)nn2)S(=O)(=O)C1` (stereo unspecified)?
hgDAF12 agonist: inactive; ssDAF-12 act: inactive; hcDAF-12 act: inactive; DAX1 inh-2: inactive

How did COc1ccc(-c2cc3nc4n(c(=O)c3s2)CCC4)cc1 do in these assays?
hgDAF12 agonist: inactive; ssDAF-12 act: inactive; DAX1 inh-1: inactive; hcDAF-12 act: inactive; DAX1 inh-2: 6.6; DAX1 conf: 7.3; SF1 AF2mut Luc: inactive

What do the screens show for `Cc1ccccc1S(=O)(=O)/N=C(/Nc1nc2ccccc2s1)c1ccccc1`?
hgDAF12 agonist: 11; ssDAF-12 act: inactive; DAX1 inh-1: inactive; hcDAF-12 act: inactive; DAX1 inh-2: 5.5; DAX1 conf: 3.8; SF1 AF2mut Luc: 4.1

How did CCc1sc(C(=O)Nc2ccc(NC(C)=O)cc2)cc1C do in these assays?
hgDAF12 agonist: inactive; ssDAF-12 act: inactive; DAX1 inh-1: inactive; hcDAF-12 act: inactive; DAX1 inh-2: inactive

How did Cc1cccc(NC(=S)N(CCN(C)C)Cc2cc3cccc(C)c3[nH]c2=O)c1 do in these assays?
hgDAF12 agonist: inactive; ssDAF-12 act: inactive; DAX1 inh-1: inactive; hcDAF-12 act: inactive; DAX1 inh-2: inactive

How did O=c1[nH]c(COc2ccc(Br)cc2Cl)nc2ccccc12 do in these assays?
hgDAF12 agonist: inactive; ssDAF-12 act: inactive; DAX1 inh-1: inactive; hcDAF-12 act: inactive; DAX1 inh-2: 7.4; DAX1 conf: 7.7; SF1 AF2mut Luc: 4.8

Results for N#CCOc1ccccc1/C=C/c1nc2ccccc2c(=O)[nH]1 ?
hgDAF12 agonist: inactive; ssDAF-12 act: inactive; DAX1 inh-1: inactive; hcDAF-12 act: inactive; DAX1 inh-2: inactive

How did COc1ccc2ccccc2c1/C=N/Nc1ccc(Cl)c(C(=O)O)c1 do in these assays?
hgDAF12 agonist: inactive; ssDAF-12 act: inactive; DAX1 inh-1: inactive; hcDAF-12 act: inactive; DAX1 inh-2: inactive

Results for Nc1ccc2ccc(NS(=O)(=O)N3CCCCC3)cc2c1 ?
hgDAF12 agonist: inactive; ssDAF-12 act: inactive; hcDAF-12 act: inactive; DAX1 inh-2: inactive

How did NC(=O)CCn1c(C(=O)c2cc(Cl)c(N)c(Cl)c2)c2ccccc2[n+]1[O-] do in these assays?
hgDAF12 agonist: inactive; ssDAF-12 act: inactive; DAX1 inh-1: inactive; hcDAF-12 act: inactive; DAX1 inh-2: inactive

How did COc1ccc2nc(/N=C\N(C)C)sc2c1 do in these assays?
hgDAF12 agonist: inactive; ssDAF-12 act: inactive; DAX1 inh-1: inactive; hcDAF-12 act: inactive; DAX1 inh-2: inactive

How did Cc1nnc(SCc2cccc3ccccc23)s1 do in these assays?
hgDAF12 agonist: inactive; ssDAF-12 act: inactive; DAX1 inh-1: 7.0; hcDAF-12 act: inactive; DAX1 inh-2: inactive

Results for COc1ccc(NC(=O)CN(C)C(=O)CSc2nc3ccccc3s2)cc1 ?
hgDAF12 agonist: inactive; ssDAF-12 act: inactive; DAX1 inh-1: inactive; hcDAF-12 act: inactive; DAX1 inh-2: 5.0; DAX1 conf: inactive; SF1 AF2mut Luc: inactive

Results for C=CCn1c(C)cc(C(=O)COc2ncnc3sccc23)c1C ?
hgDAF12 agonist: 11; ssDAF-12 act: inactive; DAX1 inh-1: inactive; hcDAF-12 act: 6.3; DAX1 inh-2: 5.2; DAX1 conf: 14; SF1 AF2mut Luc: 6.5

Screens: PubChem BioAssay, The Scripps Research Institute Molecular Screening Center
